From PubChem BioAssay
GALK inh: inhibitors of human galactokinase | Purified GALK, Kinase-Glo residual ATP luminescence | AID 1868 | Potency, µM (doses to about 57.5 µM), for the others: at the top dose activity change, negative = inhibition, actives largely listed as inhibitors | hit rate 0.007% among 270,000; further: potency means the concentration at half of the fitted maximal effect
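Human GALK (5 nM) with 35 uM ATP and 100 uM galactose in 20 mM HEPES pH 8.0, 5 mM MgCl2, 60 mM NaCl, 1 mM DTT, 0.01% BSA. After 1 h at room temperature, leftover ATP was read by Kinase-Glo Plus luminescence.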
RORg inh: inhibitors of mouse ROR gamma transcriptional activity; hit rate 5.4% among 310,000; Drosophila S2 Gal4-RORgamma UAS-luciferase reporter, 20 h; Potency, µM (titrated, usually from 53.6 µM), for inactives: top-dose activity change, negative = inhibition, actives largely listed as inhibitors; P51450; further: potency means the concentration at half of the fitted maximal effect; nearly all actives have a fitted effect of over 60% in size
Target sequence (P51450 whole entry, looked up, the tested form may be a part): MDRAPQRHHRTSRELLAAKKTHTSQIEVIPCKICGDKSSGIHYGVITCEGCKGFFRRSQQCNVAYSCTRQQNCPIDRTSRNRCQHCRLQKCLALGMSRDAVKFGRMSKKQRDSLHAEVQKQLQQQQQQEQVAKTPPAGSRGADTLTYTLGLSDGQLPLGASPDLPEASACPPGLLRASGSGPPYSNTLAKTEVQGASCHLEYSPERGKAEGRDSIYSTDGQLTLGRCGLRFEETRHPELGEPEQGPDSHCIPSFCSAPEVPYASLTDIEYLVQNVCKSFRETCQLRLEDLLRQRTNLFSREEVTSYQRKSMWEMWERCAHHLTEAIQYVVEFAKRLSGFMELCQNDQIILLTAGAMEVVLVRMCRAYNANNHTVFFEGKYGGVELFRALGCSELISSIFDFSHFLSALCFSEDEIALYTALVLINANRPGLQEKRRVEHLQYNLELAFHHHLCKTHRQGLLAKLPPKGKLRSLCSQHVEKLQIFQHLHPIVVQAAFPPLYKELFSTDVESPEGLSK
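Schneider cells (Drosophila), stable Gal4 DBD–ROR gamma + UAS-luc; 1 hr cmpd preincubation; Cu2+ induction 700 uM final; 20 hr ambient; luminescence.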
FBPA coupling cs: coupling enzyme interference in Giardia aldolase counter-screen; hit rate 0.67% among 290,000; activity change, negative = inhibition, % at 58.2 µM, hits read low; AID 2472; coupling enzyme system counterscreen, AmpLite Red fluorescence; in the data active means activity change below about -30%
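Activity here indicates interference with the coupling reaction, not aldolase inhibition. Compounds at 57.5 uM final met coupling enzymes for 10 min at RT; substrate and AmpLite Red detection followed, with a 525/598 nm fluorescence read after 20 min.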
Gal4-VP16 FLuc: Gal4-VP16 reporter inhibition counter-screen; Drosophila S2 Gal4-VP16 UAS-luciferase, luminescence, 20 h; Potency, µM (doses to about 53.6 µM), for the others: top-dose activity, negative = inhibition, actives largely listed as inhibitors; hit rate 3.5% among 310,000;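 further: Gal4-VP16 expression switched on by copper sulfate through the metallothionein promoter; potency means the concentration at half of the fitted maximal effect; nearly all actives have a fitted effect of over 50% in size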
rTrxR1 inhibitor: rat TrxR1 inhibition | O89049 | recombinant rTrxR1, NADPH fluorescence consumption, selenite substrate | Potency, µM (titrated, usually from 114 µM), for the others: at the top dose activity change, negative = inhibition, usual class: inhibitors | hit rate 1% among 390,000 | AID 588453; further: potency means the concentration at half of the fitted maximal effect; nearly all actives have a fitted effect of over 65% in size
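Rat TrxR1 (90 nM in the dispensed reagent) was pre-reduced with 400 uM NADPH for 5 min at room temperature, then incubated with compound for 15 min. After 400 uM selenite was added, NADPH fluorescence (Ex 340/Em 450 nm) was followed for 8 min.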
TrxR1 substrate: rat thioredoxin reductase 1 substrate activity. O89049. purified TrxR1 substrate turnover, NADPH consumption readout. Potency, µM (highest dose often 114 µM), for inactives: at the top dose activity change, negative = substrate turnover. hit rate 0.01% among 390,000. AID 588456; further: potency means the concentration at half of the fitted maximal effect; nearly all actives have a fitted effect of over 50% in size
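Rat TrxR1, dispensed at 90 nM, was prereduced with 400 uM NADPH (final) for 5 min at ~22 deg C, then incubated with compound 15 min before 400 uM selenite. A first-read NADPH fluorescence drop versus no-compound background flagged substrates.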
Numbers without * were called inactive; [ ] = another dose, or the depositor's remark. Most compounds without a hit are left out; they make up all but 5.9% or so of the library. Unless noted, the call rests on the fitted dose curve; in most records, active means well fitted curve in the direction sought with a large enough effect; inconclusive means small, poorly fitted or top-dose-only effect, or another doubt; inactive means no such curve, though single readings can be large; an effect the other way counts as inactive or inconclusive. On the % scale 0 is the no-effect control and ±100 the full control effect.

Screening O=C(CN(C(=O)CCC(=O)Nc1nccs1)c1cccc(F)c1)NCc1ccc(F)cc1 returned GALK inh -3%, RORg inh 35µM*, FBPA coupling cs 1, Gal4-VP16 FLuc -5%, rTrxR1 inhibitor 16% and TrxR1 substrate 3%.
`COc1ccc(C(O)P(=O)(OC(C)C)OC(C)C)c(OC)c1` (stereo unspecified) gave GALK inh 9%, RORg inh 3%, FBPA coupling cs 5, Gal4-VP16 FLuc 0%, rTrxR1 inhibitor 19%[57.1 µM] and TrxR1 substrate 16%[57.1 µM].
Screening O=C(CO/N=C/c1ccc(OC(F)F)cc1)N1CCc2ccccc21 returned GALK inh 0%, RORg inh 6%, FBPA coupling cs 8, Gal4-VP16 FLuc -9%, rTrxR1 inhibitor -6% and TrxR1 substrate -12%.
For Cc1ccc(S(=O)(=O)c2nc(-c3ccccc3)oc2N2CCCC2)cc1 the results were rTrxR1 inhibitor 6.3µM* and TrxR1 substrate 9%.
S=c1[nH]nc(-c2cc(-c3ccco3)[nH]n2)n1-c1ccccc1 was read as GALK inh 0%, RORg inh 13µM*, FBPA coupling cs 0, Gal4-VP16 FLuc 7%, rTrxR1 inhibitor -9%[57.1 µM] and TrxR1 substrate 15%[57.1 µM].
CC1CCC2(CC1)NC(=O)N(CC(=O)N1CCN(C(=O)c3ccco3)CC1)C2=O (stereo unspecified) was read as rTrxR1 inhibitor 14% and TrxR1 substrate 14%.
Screening Cc1nnc(NC(=O)c2ccc(Br)cc2)s1 returned GALK inh -3%, RORg inh 12%, FBPA coupling cs 0, Gal4-VP16 FLuc -6%, rTrxR1 inhibitor 23% and TrxR1 substrate -3%.
`O=C(CSc1nnc(-c2ccccc2F)o1)NC1CCCCC1` gave GALK inh 7%, RORg inh 7%, FBPA coupling cs 1, Gal4-VP16 FLuc -15%, rTrxR1 inhibitor 15% and TrxR1 substrate 5%.
Screening Cc1ccc(C(=O)O)cc1NC(=S)NC(=O)c1ccc(-c2ccccc2)cc1 returned GALK inh -1%, RORg inh -17%, FBPA coupling cs 4, Gal4-VP16 FLuc -11%, rTrxR1 inhibitor 40µM* and TrxR1 substrate 1%.
`Cc1ccc(S(=O)(=O)NCCC(=O)OCC(=O)N2CCCC2=O)cc1` gave rTrxR1 inhibitor 17%[57.1 µM] and TrxR1 substrate 3%[57.1 µM].
`CC(=O)c1ccc(NC(=O)CN2CCN(CC(=O)Nc3ccc(C(C)=O)cc3)CC2)cc1` gave GALK inh -1%, RORg inh 0%, FBPA coupling cs -1, Gal4-VP16 FLuc 1%, rTrxR1 inhibitor -6% and TrxR1 substrate -3%.
Cc1cccc(NC(=S)NNC(=O)CCn2nc(C)c([N+](=O)[O-])c2C)c1 was read as GALK inh -3%, RORg inh 1.8µM*, FBPA coupling cs 1, Gal4-VP16 FLuc 0%, rTrxR1 inhibitor -17% and TrxR1 substrate -7%.
`Cc1ccc(-n2nnnc2SCC(=O)c2c(N)n(C3CC3)c(=O)[nH]c2=O)cc1` gave rTrxR1 inhibitor 12% and TrxR1 substrate 5%.
For C=C(C)C1(O)OC(=O)C=C1OC (stereo unspecified) the results were GALK inh -2%, RORg inh 13µM*, FBPA coupling cs 3, Gal4-VP16 FLuc 11µM*, rTrxR1 inhibitor 14µM* and TrxR1 substrate 5%.
`CCOc1cc(NC(=S)NCC2CCCO2)c(OCC)cc1NC(=O)c1ccccc1C` (stereo unspecified) gave GALK inh -5%, RORg inh 10µM*, FBPA coupling cs -4, Gal4-VP16 FLuc inconclusive, rTrxR1 inhibitor inconclusive and TrxR1 substrate -1%.
For CCCNC(=S)Nc1ccc2nc(-c3ccccn3)c(-c3ccccn3)nc2c1 the results were GALK inh -2%, RORg inh inconclusive, FBPA coupling cs -54*, Gal4-VP16 FLuc 4%, rTrxR1 inhibitor inconclusive and TrxR1 substrate -7%.
Screening CCOc1ccccc1C1C(C#N)=C(N)Oc2n[nH]c(CC)c21 (stereo unspecified) returned GALK inh -1%, RORg inh -14%, FBPA coupling cs -1, Gal4-VP16 FLuc -5%, rTrxR1 inhibitor 2% and TrxR1 substrate 9%.
For O=C(Nc1ccccc1C(=O)N/N=C/c1ccncc1)c1ccccc1 the results were GALK inh 19%, RORg inh 8.9µM*, FBPA coupling cs 1, Gal4-VP16 FLuc inconclusive, rTrxR1 inhibitor 27% and TrxR1 substrate 6%.
For COc1cc(/C=N/NC(=O)c2ccccc2O)ccc1OCC(=O)Nc1ccccc1 the results were GALK inh -5%, RORg inh inconclusive, FBPA coupling cs -2, Gal4-VP16 FLuc inconclusive, rTrxR1 inhibitor 22% and TrxR1 substrate 46%.
Screening O=C(Nc1nc2ccccc2[nH]1)c1ccccc1 returned GALK inh 3%, RORg inh 6.3µM*, FBPA coupling cs 1, Gal4-VP16 FLuc 7.9µM*, rTrxR1 inhibitor -15% and TrxR1 substrate -6%.
Screening COC(=O)Cn1c(CN2CCc3ccccc3C2)nc2c1c(=O)n(C)c(=O)n2C returned GALK inh 3%, RORg inh 6%, FBPA coupling cs -3, Gal4-VP16 FLuc 5.6µM*, rTrxR1 inhibitor -8%[57.1 µM] and TrxR1 substrate 18%[57.1 µM].
CCOc1ccc(/C=N/NC(=S)NC2CC3CCC2C3)cc1 (stereo unspecified) was read as GALK inh 1%, RORg inh 5µM*, FBPA coupling cs 3, Gal4-VP16 FLuc inconclusive, rTrxR1 inhibitor 3%[57.1 µM] and TrxR1 substrate 3%[57.1 µM].
CCOc1ccc(/C=N/NC(=O)c2nnn(-c3nonc3N)c2-c2ccc(OCC)cc2)cc1 was read as GALK inh 0%, RORg inh inconclusive, FBPA coupling cs -4, Gal4-VP16 FLuc inconclusive, rTrxR1 inhibitor -6%[57.1 µM] and TrxR1 substrate 4%[57.1 µM].
`Cc1ccc(C2C=C(c3ccc4c(c3)OCO4)Nc3ncnn32)cc1` (stereo unspecified) gave GALK inh 1%, RORg inh -3%, FBPA coupling cs 4, Gal4-VP16 FLuc -1%, rTrxR1 inhibitor inconclusive and TrxR1 substrate 8%.
For CC(C)c1ccc(OCc2ccc(C(=O)O)o2)cc1 the results were GALK inh 4%, RORg inh 2.8µM*, FBPA coupling cs 21, Gal4-VP16 FLuc inconclusive, rTrxR1 inhibitor 11% and TrxR1 substrate 12%.
